# Source: the supplement of paper PMC8728848
# Many of the other results were omitted from the sample, so the strongest signals are more common in it than they were.
# B1: PEB3 Cj0289c (Campylobacter jejuni), Q9PIK7 (protein)
# chain: MDVNLYGPGGPHTALKDIANKYSEKTGVKVNVNFGPQATWFEKAKKDADILFGASDQSALAIASDFGKDFNVSKIKPLYFREAIILTQKGNPLKIKGLKDLANKKVRIVVPEGAGKSNTSGTGVWEDMIGRTQDIKTIQNFRNNIVAFVPNSGSARKLFAQDQADAWITWIDWSKSNPDIGTAVAIEKDLVVYRTFNVIAKEGASKETQDFIAYLSSKEAKEIFKKYGWRE
# B2: Epa3to2 (Candida glabrata) (protein)
# chain: MGSSHHHHHHSSGLVPRGSHMKRELSSQNPFGYPIGCSPQDVAIIPGLTMELYSYPIVSGTPPNCYDASYVDPEYPRTGYLKRKMVGKSTGVTGNLNYKYSVEKACMVKYGNLPAGYNYNEPLTVSNFTMILYGYFKAQTTGLHTFFVNADDLLYINFGAGNAFDCCKREDSKTKLGEYVAYDIWHVDSSKNKVSLFLEKDLYYPIRMFFNNRDNNSSLDLSFSVNGATDQISDFSGYLYSVPDQPDTCPAHIGYDTTCR
# Key:
# Assay in all cases: glycan array binding signal (z-score within array); higher = stronger binding
# Details in all cases: glycan notation: IUPAC condensed, linker removed
# [1] = molecular target: Fuc(a1-2)Gal(b1-3)GalNAc(b1-3)Gal
# How it was run: (§1)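 Columns mapping to the same glycan were averaged after glycan names were converted to IUPAC-condensed notation. The data come from 3228 arrays in the Consortium for Functional Glycomics database, limited to those with an available protein sequence. Binding is reported as a within-array Z-score averaged across arrays of one protein sequence and across linkers.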
# [2] = molecular target: Fuc(a1-2)Gal(b1-4)GlcNAc(b1-3)Gal(b1-4)GlcNAc(b1-3)Gal(b1-4)GlcNAc
# How it was run: as §1
# [3] = molecular target: Fuc(a1-2)[GalNAc(a1-3)]Gal(b1-4)[Fuc(a1-3)]GlcNAc
# How it was run: as §1
# [4] = molecular target: Fuc(a1-3)[Gal(b1-4)]GlcNAc(b1-4)Gal(b1-4)[Fuc(a1-3)]GlcNAc(b1-4)Gal(b1-4)[Fuc(a1-3)]GlcNAc
# How it was run: as §1
# [5] = molecular target: Fuc(a1-3)[Gal3S(b1-4)]GlcNAc6S
# How it was run: as §1
# [6] = molecular target: Fuc(a1-4)GlcNAc
# How it was run: as §1
# [7] = molecular target: Gal(a1-6)Glc
# How it was run: as §1
# [8] = molecular target: Gal(b1-3)[Neu5Ac(a2-6)]GalNAc
# How it was run: as §1
# [9] = molecular target: Gal(b1-4)GalNAc(b1-3)[Fuc(a1-2)]Gal(b1-4)GlcNAc
# How it was run: as §1
# [10] = molecular target: Gal3S(b1-4)Glc6S
# How it was run: as §1
# [11] = molecular target: Gal3S6S(b1-4)GlcNAc6S
# How it was run: as §1
# [12] = molecular target: Gal4S(b1-4)GlcNAc
# How it was run: as §1
# [13] = molecular target: Gal6S(b1-4)Glc6S
# How it was run: as §1
# [14] = molecular target: Man(a1-2)Man(a1-2)Man(a1-3)[Man(a1-2)Man(a1-3)[Man(a1-2)Man(a1-6)]Man(a1-6)]Man(b1-4)GlcNAc(b1-4)GlcNAc
# How it was run: as §1
# [15] = molecular target: Man(a1-2)Man(a1-2)Man(a1-6)[Man(a1-3)]Man
# How it was run: as §1
# [16] = molecular target: Man(a1-2)Man(a1-3)[Man(a1-6)]Man(a1-6)[Man(a1-2)Man(a1-3)]Man(b1-4)GlcNAc(b1-4)GlcNAc
# How it was run: as §1
# [17] = molecular target: Neu5Ac(a2-3)[GalNAc(b1-4)]Gal(b1-4)GlcNAc
# How it was run: as §1
# [18] = molecular target: Neu5Ac(a2-8)Neu5Ac(a2-3)[GalNAc(b1-4)]Gal(b1-4)Glc
# How it was run: as §1
# [19] = molecular target: Neu5Ac(a2-8)Neu5Ac(a2-8)Neu5Ac(a2-3)Gal(b1-4)Glc
# How it was run: as §1
# [20] = molecular target: Neu5Gc(a2-3)Gal(b1-4)GlcNAc
# How it was run: as §1
# [21] = molecular target: Fuc(a1-2)Gal(b1-3)GlcNAc(b1-3)[Gal(b1-4)GlcNAc(b1-6)]Gal(b1-4)Glc
# How it was run: as §1
# [22] = molecular target: Fuc(a1-2)Gal(b1-4)GlcNAc6S
# How it was run: as §1
# [23] = molecular target: Fuc(a1-2)Gal(b1-4)[Fuc(a1-3)]GlcNAc(b1-2)Man(a1-3)[Fuc(a1-2)Gal(b1-4)[Fuc(a1-3)]GlcNAc(b1-2)Man(a1-6)]Man(b1-4)GlcNAc(b1-4)[Fuc(a1-6)]GlcNAc
# How it was run: as §1
# [24] = molecular target: Fuc(a1-2)Gal6S(b1-3)GlcNAc6S
# How it was run: as §1
# [25] = molecular target: Fuc(a1-2)[Gal(a1-3)]Gal(b1-3)GlcNAc
# How it was run: as §1
# [26] = molecular target: Fuc(a1-2)[Gal(a1-3)]Gal(b1-4)GlcNAc
# How it was run: as §1
# [27] = molecular target: Fuc(a1-2)[Gal(a1-3)]Gal(b1-4)GlcNAc(b1-6)GalNAc
# How it was run: as §1
# [28] = molecular target: Fuc(a1-3)[Gal(b1-4)]Glc6S
# How it was run: as §1
# [29] = molecular target: Fuc(a1-3)[Gal(b1-4)]GlcNAc(b1-6)GalNAc
# How it was run: as §1
# [30] = molecular target: Fuc(a1-3)[Gal3S(b1-4)]Glc
# How it was run: as §1
# [31] = molecular target: Gal(a1-3)Gal(b1-4)GlcNAc(b1-2)Man
# How it was run: as §1
# [32] = molecular target: Gal(b1-3)GlcNAc
# How it was run: as §1
# [33] = molecular target: Gal(b1-3)GlcNAc(a1-3)Gal(b1-4)GlcNAc
# How it was run: as §1
# [34] = molecular target: Gal(b1-3)GlcNAc(b1-2)[Gal(b1-3)GlcNAc(b1-6)]Man(a1-6)[Gal(b1-3)GlcNAc(b1-2)Man(a1-3)]Man(b1-4)GlcNAc(b1-4)GlcNAc
# How it was run: as §1
# [35] = molecular target: Gal(b1-3)GlcNAc(b1-3)Gal(b1-4)GlcNAc(b1-2)[Gal(b1-3)GlcNAc(b1-3)Gal(b1-4)GlcNAc(b1-6)]Man(a1-6)[Gal(b1-3)GlcNAc(b1-3)Gal(b1-4)GlcNAc(b1-2)Man(a1-3)]Man(b1-4)GlcNAc(b1-4)[Fuc(a1-6)]GlcNAc
# How it was run: as §1
# [36] = molecular target: Gal(b1-3)[Fuc(a1-4)]GlcNAc(b1-2)Man
# How it was run: as §1
# [37] = molecular target: Gal(b1-3)[Fuc(a1-4)]GlcNAc(b1-3)Gal(b1-3)[Fuc(a1-4)]GlcNAc
# How it was run: as §1
# [38] = molecular target: Gal(b1-4)GlcNAc(b1-2)Man(a1-3)[Man(a1-6)]Man(b1-4)GlcNAc(b1-4)GlcNAc
# How it was run: as §1
# [39] = molecular target: Gal3S(b1-4)[Fuc(a1-3)]Glc6S
# How it was run: as §1
# [40] = molecular target: Gal3S4S(b1-4)GlcNAc
# How it was run: as §1
# [41] = molecular target: Gal3S6S(b1-4)GlcNAc
# How it was run: as §1
# [42] = molecular target: Gal6S(b1-3)GlcNAc
# How it was run: as §1
# [43] = molecular target: Gal6S(b1-3)GlcNAc6S
# How it was run: as §1
# [44] = molecular target: Gal6S(b1-4)GlcNAc6S
# How it was run: as §1
# [45] = molecular target: GalNAc(a1-3)Gal
# How it was run: as §1
# [46] = molecular target: GalNAc(b1-3)Gal(a1-6)Gal(b1-4)Glc
# How it was run: as §1
# [47] = molecular target: GlcNAc(a1-3)Gal(b1-4)GlcNAc
# How it was run: as §1
# [48] = molecular target: GlcNAc(a1-4)Gal(b1-3)GlcNAc
# How it was run: as §1
# [49] = molecular target: GlcNAc(a1-4)Gal(b1-4)GlcNAc(b1-3)Gal(b1-4)[Fuc(a1-3)]GlcNAc(b1-3)Gal(b1-4)[Fuc(a1-3)]GlcNAc
# How it was run: as §1
binder,measurement,setting,value
B1,glycan array binding signal (z-score),[1],1.6
same,glycan array binding signal (z-score),[2],-0.33
same,glycan array binding signal (z-score),[3],-0.226
same,glycan array binding signal (z-score),[4],-0.441
same,glycan array binding signal (z-score),[5],0.228
same,glycan array binding signal (z-score),[6],-0.029
same,glycan array binding signal (z-score),[7],1.25
same,glycan array binding signal (z-score),[8],-0.409
same,glycan array binding signal (z-score),[9],-0.381
same,glycan array binding signal (z-score),[10],1.38
same,glycan array binding signal (z-score),[11],2.8
same,glycan array binding signal (z-score),[12],0.039
same,glycan array binding signal (z-score),[13],1.36
same,glycan array binding signal (z-score),[14],-0.256
same,glycan array binding signal (z-score),[15],-0.192
same,glycan array binding signal (z-score),[16],-0.25
same,glycan array binding signal (z-score),[17],-0.332
same,glycan array binding signal (z-score),[18],-0.28
same,glycan array binding signal (z-score),[19],-0.456
same,glycan array binding signal (z-score),[20],-0.272
B2,glycan array binding signal (z-score),[1],3.03
same,glycan array binding signal (z-score),[21],1.2
same,glycan array binding signal (z-score),[22],-0.709
same,glycan array binding signal (z-score),[23],2.47
same,glycan array binding signal (z-score),[24],2.11
same,glycan array binding signal (z-score),[25],-0.392
same,glycan array binding signal (z-score),[26],-0.27
same,glycan array binding signal (z-score),[27],-0.714
same,glycan array binding signal (z-score),[28],0.316
same,glycan array binding signal (z-score),[29],-1.35
same,glycan array binding signal (z-score),[30],0.878
same,glycan array binding signal (z-score),[31],-0.911
same,glycan array binding signal (z-score),[32],-0.751
same,glycan array binding signal (z-score),[33],-0.807
same,glycan array binding signal (z-score),[34],0.52
same,glycan array binding signal (z-score),[35],0.293
same,glycan array binding signal (z-score),[36],0.761
same,glycan array binding signal (z-score),[37],-1.46
same,glycan array binding signal (z-score),[38],0.07
same,glycan array binding signal (z-score),[39],0.958
same,glycan array binding signal (z-score),[40],-0.354
same,glycan array binding signal (z-score),[41],2.42
same,glycan array binding signal (z-score),[42],0.814
same,glycan array binding signal (z-score),[43],3.65
same,glycan array binding signal (z-score),[44],2.45
same,glycan array binding signal (z-score),[45],1.49
same,glycan array binding signal (z-score),[46],1.12
same,glycan array binding signal (z-score),[47],-1.07
same,glycan array binding signal (z-score),[48],-1.92
same,glycan array binding signal (z-score),[49],2.65
